VP16 counter – Gal4-VP16 reporter inhibition counter-screen. Drosophila S2 Gal4-VP16 UAS-luciferase, luminescence, 20 h. Potency, µM (top dose mostly 53.6 µM), usual class: inhibitors. actives 3.5% (n = 310,000). AID 2546;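 note: Gal4-VP16 expression switched on by copper sulfate through the metallothionein promoter; nearly all actives have a fitted effect of over 50% in size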
TSHR antagonist – antagonists of human thyroid stimulating hormone receptor. P16473. TSHR-expressing cells, TSH-stimulated cAMP HTRF, 2 h; active compounds read low. activity change, negative = inhibition, % at 11.5 µM. actives 0.2% (n = 330,000);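 active = activity change below a set negative limit, meaning inhibition stronger than a set level, cut at about -70% in these data; inconclusive = activity change between two set negative limits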
Target sequence (P16473 whole entry, looked up): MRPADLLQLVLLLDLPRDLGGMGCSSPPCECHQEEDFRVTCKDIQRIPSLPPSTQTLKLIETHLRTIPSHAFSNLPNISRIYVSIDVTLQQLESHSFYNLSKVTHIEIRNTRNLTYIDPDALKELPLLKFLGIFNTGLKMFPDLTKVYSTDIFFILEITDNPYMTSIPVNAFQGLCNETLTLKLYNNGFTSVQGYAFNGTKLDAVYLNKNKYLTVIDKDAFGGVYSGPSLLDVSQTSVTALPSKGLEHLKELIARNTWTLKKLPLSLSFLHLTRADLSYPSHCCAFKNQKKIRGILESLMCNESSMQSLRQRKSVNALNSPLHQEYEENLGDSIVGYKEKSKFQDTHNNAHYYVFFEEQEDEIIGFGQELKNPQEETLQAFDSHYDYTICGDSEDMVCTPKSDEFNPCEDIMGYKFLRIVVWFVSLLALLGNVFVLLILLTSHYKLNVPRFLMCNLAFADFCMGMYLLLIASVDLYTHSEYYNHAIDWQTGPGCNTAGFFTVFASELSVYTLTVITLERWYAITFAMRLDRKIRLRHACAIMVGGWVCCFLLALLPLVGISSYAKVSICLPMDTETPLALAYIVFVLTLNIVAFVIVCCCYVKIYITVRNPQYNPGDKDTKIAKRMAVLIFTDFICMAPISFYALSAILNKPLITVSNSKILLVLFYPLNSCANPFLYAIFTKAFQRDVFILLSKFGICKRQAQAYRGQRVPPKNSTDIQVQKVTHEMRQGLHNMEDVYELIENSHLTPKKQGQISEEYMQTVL
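TSHR-expressing cells were treated with compounds, then stimulated with TSH at EC80 (4nM final) for 2 hours at 37 deg C. Cellular cAMP was measured by HTRF competition between lysate cAMP and cAMP-d2 for a cryptate-labelled anti-cAMP antibody.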
ELG1 DNA repair – inhibitors of ELG1-dependent DNA repair in HEK293T cells; actives 2.3% (n = 330,000); HEK293T ELG1-luciferase reporter, luminescence, 16 h; DNA damage induced by 5-fluorouridine; Potency, µM (highest dose often 46.1 µM), hits mostly inhibitors; AID 504467; note: nearly all actives have a fitted effect of over 55% in size
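Overnight (16 hr) co-exposure of 2,000 cells/well to 5-fluorouridine and compound at 37 °C preceded detection. Luciferase was quantified via ONE-Glo luminescence; loss of signal denotes inhibition.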
FBPA coupling cs – coupling enzyme interference in Giardia aldolase counter-screen. coupling enzyme system counterscreen, AmpLite Red fluorescence. activity change, negative = inhibition, % at 58.2 µM, hits read low. actives 0.67% (n = 290,000). AID 2472; in the data active = activity change below about -30%
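Counterscreen of the coupled detection system alone, without aldolase: glyceraldehyde-3-phosphate coupling enzymes plus AmpLite Red readout. Compounds at 57.5 uM final, 10 min RT preincubation, 20 min RT reaction, fluorescence 525/598 nm.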
RORgamma inh – inhibitors of mouse ROR gamma transcriptional activity; actives 5.4% (n = 310,000); Potency, µM (series often up to 53.6 µM), usual class: inhibitors; Drosophila S2 Gal4-RORgamma UAS-luciferase reporter, 20 h; P51450; note: nearly all actives have a fitted effect of over 60% in size
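Drosophila S2 cells stably expressing Gal4-DBD/mouse RORγ fusion under metallothionein promoter plus UAS-luciferase; compound 1 h, then 700 uM CuSO4 induction for 20 h at ambient temperature; inhibition read as reduced luminescence.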
Hits are given with their value; i = inactive; ? = inconclusive; nt = not tested or not shown; ! = not confirmed by another sample; [ ] = another dose, or the depositor's remark. This is a sample that favours compounds with a hit; in the whole collection about 8% have one here. Unless noted, calls come from the whole dose curve; as a rule, active = well fitted curve in the direction sought with a large enough effect; inconclusive = small, poorly fitted or top-dose-only effect, or another doubt; inactive = no such curve, though single readings can be large; an effect the other way counts as inactive or inconclusive.

SMILES	VP16 counter	TSHR antagonist	ELG1 DNA repair	FBPA coupling cs	RORgamma inh
COc1ccc(O[C@H]2C=C[C@@H](c3ccccc3)O[C@H]2COC(=O)CC/C(C)=N/O[C@@H]2O[C@H](COC(C)=O)[C@H](OC(C)=O)[C@H](OC(C)=O)[C@H]2OC(C)=O)cc1	i[10 µM]	nt	nt	i	i[10 µM]
CCCCNC(=S)N(C)/N=C/c1ccc(OCC(=O)Nc2ccc(OC)cc2)c(OC)c1	i	i	10µM	i	i[10 µM]
Cc1ccccc1NC(=O)c1ccc([N+](=O)[O-])o1	i	i	?	i	i
O=C(c1ccccc1)N1CCN(c2ncnc3sc4c(c23)CCC4)CC1	?	i	9.2µM	i	i
COCCn1c(=O)c(-c2cccc(C#N)c2)nc2cnc(Oc3ccc(OC)cc3)nc21	i	nt	nt	i	?
CC1=C2[C@@H]([C@H](C)CC[C@H]2/C=C(\C)C(=O)O)[C@H](O)C1	i	nt	nt	nt	i
C=CCc1ccc(OC)c(OC)c1	i	i	?	i	i
O=C(CSc1nnc(-c2ccco2)o1)c1ccc([N+](=O)[O-])cc1	0.89µM	i	i	i	0.79µM
O=C(CCc1ccc(O)c(O)c1)N/N=C/c1ccc2c(c1)OCO2	?	i	5.8µM	nt	i
COc1ccccc1CC(=O)N1CCN(C(=O)c2ccco2)CC1	i	i	i	nt	i
CCc1ccc(OCC(=O)N/N=C(\C)c2ccc(O)cc2O)cc1	?	i	?	i	13µM
O=C(N/N=C/c1ccc2c(c1)OCCO2)c1ccncc1	i	i	i	i	i
CCCn1nc(C(=O)N2CCc3ccccc32)c2ccccc2c1=O	nt	i	?	nt	nt
COc1cccc(-c2nnc(N)o2)c1	i	i	i	i	i
CCOc1ccc(CSCCNC(=S)Nc2ccc(OC)cc2)cc1	7.1µM	i	?	i	2µM
c1ccc(Nc2nc3ccccc3[nH]2)nc1	?	i	?	i	2µM
O=C(c1ccco1)N1CCC2(CCN(Cc3cc(C(F)(F)F)cc(C(F)(F)F)c3)CC2)CC1	i	nt	nt	i	i
COc1ccc(C(=O)N2CCN(c3ccccc3)CC2)cc1S(=O)(=O)N1CCOCC1	i	i	i	i	i
CC(C)CCNC(=O)C(c1ccc(O)cc1)N(Cc1cccs1)C(=O)C1COc2ccccc2O1 (stereo not drawn)	i	i	20.6µM	i	i[10 µM]
Cc1ccc(Cl)cc1NC(=O)Nc1cccs1	i	i	?	i	14.1µM
O=C(Nc1ccc2c(c1)nc1n2CCN(Cc2ccccc2)C1)NC1CCCCC1	i	i	?	-36.6	?
C=CCCCCCC	i	nt	nt	nt	i
CCOc1cc(-c2nc3ccccn3c2NCC2CCCO2)ccc1O (stereo not drawn)	?	i	?	i	i
O=C(N[C@H](Cc1cc(=O)[nH]c2ccccc12)C(=O)O)c1ccc(Cl)cc1	i	i	i	i	i
S=c1[nH]c(-c2ccccc2)cn1-c1ccccc1	10µM	i	?	i	10µM
SMILES	VP16 counter	TSHR antagonist	ELG1 DNA repair	FBPA coupling cs	RORgamma inh
CC/C(C)=N/NC(=S)NCc1ccco1	?	i	i	i	10µM
O=C(CN1CCOCC1)NNC(=S)Nc1ccc(Cl)cc1	i	i	i	i	i
OCCNc1nc2nonc2nc1NCCO	i	i	i	i	i
CC(C)C(=O)NC(=S)N(Cc1ccccc1)Cc1ccccc1	5.01µM	i	i	i	2.82µM
c1ccc(CSCc2cn3ccccc3n2)cc1	i	i	?	i	12.6µM
COc1cc(C(=O)CCN2CCC(c3ccccc3)C2)cc(OC)c1OC (stereo not drawn)	?	i	i	i	15.8µM
O=C(Nc1ccccn1)c1onc2c1CCCC2	8.91µM	i	?	i	6.31µM
CNc1cc2c(Nc3cccc(Br)c3)ncnc2cn1	12.6µM	nt	nt	-49.8	12.6µM
Cc1ccc(NC(=O)Cc2nc(CCl)cs2)cc1	i	i	i	i	i
S=C(NCCc1ccccc1)NC1CCCCCC1	i[0.365 µM]	i	?	i	2.8µM
O=C(c1cc(C(F)(F)F)cc(C(F)(F)F)c1)N1CCC2(CC1)CN(c1ncccn1)C2	i	nt	nt	i	i
COc1ccc(C(=O)NCCS(=O)(=O)N(C)C2CCCCC2)cc1	nt	i	i	nt	nt
O=S(=O)(c1ccc(NCc2ccccc2)cc1)N1CCOCC1	i	i	?	nt	i
COc1ccc(-c2c[n+](CC(=O)OC3CC(C)CCC3C(C)C)c3n2CCC3)cc1 (stereo not drawn)	7.94µM	i	?	i	?
COc1ccc(N2CCN(C(=S)Nc3cccc(C)c3C)CC2)cc1	i	i	i	i	i
Cc1cc(C(F)(F)F)nc(Nc2nc(C)c3ccccc3n2)n1	?	i	i	i	6.3µM
Oc1ccc(N=Nc2ccccc2)o1	16µM	i	i	i	?
Cc1[nH]n(C(N)=S)c(=O)c1N=Nc1ccc(S(=O)(=O)N2CCCCCC2)cc1	2.51µM	i	i	i	0.891µM
COc1ccc(OCC(=O)Nc2ccc(C)cc2)cc1	i	i	i	i	i
O=C(O)c1ccc(NC2=C(n3nnc4ccccc43)C(=O)c3ccccc3C2=O)cc1	i	i	?	-33	i
COCC1COS(=O)(=O)NC1(C)C (stereo not drawn)	i	i	?	i	i
Cc1ccc(NS(=O)(=O)c2ccc(NC(=O)C3CC3)cc2)c(C)c1	25.1µM	i	i	i	i
Cc1cc(C(=O)CN2CCC(C)CC2)c(C)n1-c1ccc(F)cc1	?	i	?	i	10µM
CC1CC(C)CN(S(=O)(=O)c2ccc(C(=O)Nc3nnc(C4CC4)o3)cc2)C1 (stereo not drawn)	0.63µM	?	i	i	0.56µM
CC(C)ON(C(C(=O)NO)C(C)C)S(=O)(=O)c1ccc(-c2ccccc2)cc1 (stereo not drawn)	?	nt	nt	i	10µM
Cc1ccsc1C(=O)N1CCC(CO)(Cc2ccccc2)CC1	?	i	i	i	10µM
c1ccc(-c2c[n+]3c(n2-c2ccccc2)CCC3)cc1	i	i	?	i	i

Source: PubChem
